Results filed as inconclusive are left out. Active and inactive are the calls of the source. Unless noted, calls follow the shape of the dose curve; as a rule, active = well fitted curve in the direction sought with a large enough effect in the repeat runs; inconclusive = weak or mixed curves; inactive = no such curve, though single readings can be large; an effect the other way counts as inactive or inconclusive.
Assays:
[1] = qHTS assay to test for compound auto fluorescence at 535 nm (green) in HEK293 cells (AID 720680)
[2] = qHTS assay to test for compound auto fluorescence at 460 nm (blue) in HEK293 cell free culture (AID 720681)
How it was run: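 Compounds were added to cell-free DMEM with 10% FBS and fluorescence read directly. The blue channel used 405 nm excitation and 460 nm emission, with triamterene as the reference fluorophore.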

[3] = qHTS assay to test for compound auto fluorescence at 535 nm (green) in HEK293 cell free culture (AID 720682)
How it was run: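 Measurement is a direct plate read of green fluorescence (485 nm in, 535 nm out) after compound addition to serum-supplemented DMEM lacking cells, with fluorescein used to express intensities.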

[4] = qHTS assay to test for compound auto fluorescence at 590 nm (red) in HEK293 cell free culture (AID 720683)
How it was run: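 Cell-free wells of DMEM with 10% FBS received compound, and intrinsic fluorescence was read at excitation/emission 540/590 nm. Values expressed as equivalence to Rose Bengal sodium.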

[5] = qHTS assay to test for compound auto fluorescence at 590 nm (red) in HepG2 cell free culture (AID 720684)
How it was run: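 Auto fluorescence equivalency versus Rose Bengal sodium, red channel Ex/Em 540/590 nm; compounds in cell-free MEM/10% FBS; DMSO vehicle control.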

[6] = qHTS assay to test for compound auto fluorescence at 460 nm (blue) in HepG2 cell free culture (AID 720685)
How it was run: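 Cell-free plates of MEM plus 10% FBS received 23 nL compound or DMSO vehicle; blue-channel (405/460 nm) intensity scored against triamterene as reference fluorophore.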

[7] = qHTS assay to test for compound auto fluorescence at 535 nm (green) in HepG2 cell free culture (AID 720686)
[8] = qHTS assay to test for compound auto fluorescence at 460 nm (blue) in HepG2 cells (AID 720687)
How it was run: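 HepG2 cells in MEM with 10% FBS, attached overnight at 37 C, were exposed to compound or DMSO for 1 hr at 37 C, 5% CO2. Blue fluorescence was read at 405/460 nm, with triamterene as reference fluorophore.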

[9] = target: Glucocorticoid receptor (Homo sapiens) (UniProt P04150); assay: qHTS assay to identify small molecule agonists of the glucocorticoid receptor (GR) signaling pathway (AID 720691; active = well fitted activation curve with a large enough effect in the signal ratio in the repeat runs, not every such curve was filed as active; the % refers to the signal ratio)
How it was run: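 Cells: GR-bla HeLa, endogenous GR with stably integrated GRE-beta-lactamase reporter. Treatment 18 h, 37 C, compounds delivered in DMSO. Detection via LiveBLAzer B/G FRET substrate, 2 h RT, fluorescence intensity.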

[10] = target: Glucocorticoid receptor (Homo sapiens) (UniProt P04150); assay: qHTS assay to identify small molecule antagonists of the glucocorticoid receptor (GR) signaling pathway (AID 720692; active = well fitted inhibition curve with a large enough effect in the signal ratio in the repeat runs, not every such curve was filed as active; the % refers to the signal ratio)
How it was run: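 Quantitative HTS in antagonist format: HeLa cells expressing endogenous GR and a stably integrated GRE-bla reporter, stimulated with 5 nM dexamethasone (final) alongside test compounds for 18 h.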

[11] = qHTS assay to identify small molecule antagonists of the glucocorticoid receptor (GR) signaling pathway - cell viability counter screen (AID 720693); also: nearly all actives have a fitted effect of over 55% in size
[12] = qHTS assay for identifying genotoxic compounds that show differential cytotoxicity against isogenic chicken DT40 cell lines with known DNA damage response pathways - wild type cell line (AID 743012); also: nearly all actives have a fitted effect of over 60% in size
How it was run: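 Luminescent ATP viability signal (CellTiter-Glo, 30 min RT) recorded after wild type DT40 cells were incubated with compounds for 40 h at 37 C/5% CO2.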

[13] = qHTS assay for identifying genotoxic compounds that show differential cytotoxicity against isogenic chicken DT40 cell lines with known DNA damage response pathways - Rev3 mutant cell line (AID 743014); also: nearly all actives have a fitted effect of over 55% in size
[14] = qHTS assay for identifying genotoxic compounds that show differential cytotoxicity against isogenic chicken DT40 cell lines with known DNA damage response pathways - Rad54/Ku70 mutant cell line (AID 743015); also: nearly all actives have a fitted effect of over 60% in size
[15] = qHTS assay to identify small molecule antagonists of the androgen receptor (AR) signaling pathway - cell viability counter screen (AID 743033; also: nearly all actives have a fitted effect of over 45% in size)
[16] = qHTS assay to identify small molecule antagonists of the androgen receptor (AR) signaling pathway using the MDA cell line - cell viability counter screen (AID 743041; also: nearly all actives have a fitted effect of over 45% in size)
How it was run: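 Compound exposure lasted 16 h at 37C in MDA-kb2 AR-luc cells stimulated with R1881. Protease-based CellTiter-Fluor reagent was applied for the final 30 min and fluorescence measured.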
% is scaled to controls: 0 for no effect and ±100 for the full control effect.

Chain of Glucocorticoid receptor (Homo sapiens) (P04150 whole entry, looked up): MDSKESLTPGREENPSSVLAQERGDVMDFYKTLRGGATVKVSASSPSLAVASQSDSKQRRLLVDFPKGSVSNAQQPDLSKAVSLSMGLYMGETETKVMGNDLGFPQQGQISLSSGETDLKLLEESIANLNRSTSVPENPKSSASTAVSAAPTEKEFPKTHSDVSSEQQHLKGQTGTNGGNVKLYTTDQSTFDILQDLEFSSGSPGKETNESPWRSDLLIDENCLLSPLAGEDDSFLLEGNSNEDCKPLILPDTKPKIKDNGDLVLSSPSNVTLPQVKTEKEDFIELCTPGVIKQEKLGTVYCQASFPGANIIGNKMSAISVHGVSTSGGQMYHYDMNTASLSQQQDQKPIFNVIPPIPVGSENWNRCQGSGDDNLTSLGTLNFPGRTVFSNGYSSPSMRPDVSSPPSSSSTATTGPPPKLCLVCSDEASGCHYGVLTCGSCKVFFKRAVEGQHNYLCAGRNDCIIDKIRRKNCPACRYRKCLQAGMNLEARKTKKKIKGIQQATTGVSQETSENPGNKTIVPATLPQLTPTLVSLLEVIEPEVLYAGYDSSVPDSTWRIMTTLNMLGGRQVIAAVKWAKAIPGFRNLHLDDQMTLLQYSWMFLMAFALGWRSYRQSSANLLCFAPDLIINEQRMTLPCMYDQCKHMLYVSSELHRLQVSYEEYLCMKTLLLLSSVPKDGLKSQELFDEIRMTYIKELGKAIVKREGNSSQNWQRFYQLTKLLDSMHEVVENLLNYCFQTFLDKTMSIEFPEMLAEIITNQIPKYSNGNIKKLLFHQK

C=CCCCCCCCCCCCCCC
inactive: fluorescence, % of fluorescein [1] -0.003% [at 18.6 µM] | fluorescence, % of fluorescent control [2] 0.006% [at 18.6 µM] | activity change [3] 0.0547% [at 18.6 µM] | fluorescence, % of fluorescent control [4] -0.342% [at 18.6 µM] | fluorescence, % of Rose Bengal [5] 0.0019% [at 18.6 µM] | fluorescence, % of fluorescent control [6] -0.0168% [at 18.6 µM] | fluorescence, % of fluorescein control [7] 0.0254% [at 18.6 µM] | fluorescence, % of fluorescent control [8] 0.001% [at 18.6 µM] | Potency [9] | outcome [10] | outcome [11] | Potency [12] | Potency [13] | Potency [14] | outcome [15] | outcome [16]

CN(C)CCc1c[nH]c2ccc(C[C@H]3COC(=O)N3)cc12
inactive: outcome [1] | outcome [2] | outcome [3] | outcome [4] | outcome [5] | outcome [6] | outcome [7] | outcome [8] | Potency [9] | outcome [10] | outcome [11] | Potency [13] | Potency [14] | outcome [15] | outcome [16]

CN(C)CCCN(C)C
inactive: fluorescence, % of fluorescein [1] -0.137% [at 3.72 µM] | fluorescence, % of fluorescent control [2] -0.55% [at 3.72 µM] | activity change [3] -0.2% [at 3.72 µM] | fluorescence, % of fluorescent control [4] -0.816% [at 3.72 µM] | fluorescence, % of Rose Bengal [5] -0.0354% [at 3.72 µM] | fluorescence, % of fluorescent control [6] -0.358% [at 3.72 µM] | fluorescence, % of fluorescein control [7] -0.197% [at 3.72 µM] | fluorescence, % of fluorescent control [8] -0.76% [at 3.72 µM] | activation [9] -0.0659% [at 6.9 µM] | activity change, negative = inhibition [10] 10.4% [at 7.04 µM] | viability change, negative = cytotoxic [11] 3.46% [at 7.04 µM] | activity change, negative = cytotoxicity [12] -5.84% [at 8.52 µM] | activity change, negative = cytotoxicity [14] 3.34% [at 8.55 µM] | activity change, negative = cytotoxicity [15] 3.01% [at 7.04 µM] | viability change, negative = cytotoxic [16] 5.47% [at 8.47 µM]

COc1cc(NS(=O)(=O)c2ccc(N)cc2)ncn1
inactive: fluorescence, % of fluorescein [1] 0.0387% [at 18.6 µM] | fluorescence, % of fluorescent control [2] 0.0083% [at 18.6 µM] | activity change [3] 0.0071% [at 18.6 µM] | fluorescence, % of fluorescent control [4] -0.0018% [at 18.6 µM] | fluorescence, % of Rose Bengal [5] 0.116% [at 18.6 µM] | fluorescence, % of fluorescent control [6] 0.0187% [at 18.6 µM] | fluorescence, % of fluorescein control [7] 0.0114% [at 18.6 µM] | fluorescence, % of fluorescent control [8] -0.0071% [at 18.6 µM] | Potency [9] | outcome [10] | outcome [11] | Potency [12] | Potency [14] | outcome [16]

Cc1nnc(C(=O)NC(C)(C)c2nc(C(=O)NCc3ccc(F)cc3)c(O)c(=O)n2C)o1
inactive: outcome [1] | outcome [2] | outcome [3] | outcome [4] | outcome [5] | outcome [6] | outcome [7] | outcome [8] | Potency [9] | outcome [10] | outcome [11] | Potency [12] | Potency [13] | Potency [14] | outcome [15] | outcome [16]

CCCCCC(CC)OC(=O)CCCOc1ccc(Cl)cc1Cl (stereo unspecified)
inactive: outcome [1] | outcome [2] | outcome [3] | outcome [4] | outcome [5] | outcome [6] | outcome [7] | outcome [8] | Potency [9] | outcome [10] | outcome [11] | Potency [12] | Potency [14] | outcome [15] | outcome [16]

CCCCS
inactive: outcome [1] | outcome [2] | outcome [3] | outcome [4] | outcome [5] | outcome [6] | outcome [7] | outcome [8] | Potency [9] | outcome [10] | outcome [11] | Potency [12] | Potency [13] | Potency [14] | outcome [16]

COc1cc(C(=O)NC2CCCNC2)cc(OC)c1OC (stereo unspecified)
inactive: outcome [1] | outcome [2] | outcome [3] | outcome [4] | outcome [5] | outcome [6] | outcome [7] | outcome [8] | Potency [9] | outcome [10] | outcome [11] | Potency [13] | Potency [14] | outcome [15] | outcome [16]
